Compound activity as filed in PubChem BioAssay.
Rows were chosen to be rich in hits. Some 2.6% of all compounds tested hit in one or more screens of this group.
Cruzain Triton – inhibitors of Trypanosoma cruzi cruzain with detergent; P25779; purified cruzain, Z-FR-AMC fluorescence, 0.01% Triton; Potency, µM, actives largely listed as inhibitors; hit rate 0.43% among 200,000; also: nearly all actives have a fitted effect of over 40% in size
Target sequence (P25779 123-467 limits assumed): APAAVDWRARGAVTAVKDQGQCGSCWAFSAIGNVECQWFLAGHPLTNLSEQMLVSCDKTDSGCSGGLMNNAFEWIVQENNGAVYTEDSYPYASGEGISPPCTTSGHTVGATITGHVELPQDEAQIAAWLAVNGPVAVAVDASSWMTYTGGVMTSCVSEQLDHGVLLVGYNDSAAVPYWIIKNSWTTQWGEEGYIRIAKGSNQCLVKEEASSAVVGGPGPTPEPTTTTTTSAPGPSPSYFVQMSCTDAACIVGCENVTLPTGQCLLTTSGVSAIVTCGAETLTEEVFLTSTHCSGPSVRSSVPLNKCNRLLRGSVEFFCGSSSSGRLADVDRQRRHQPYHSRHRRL
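In this qHTS format, compounds are incubated with 1.5 nM cruzain for 15 min at room temperature before 2 uM Z-FR-AMC is added. Release of AMC is followed at 360/450 nm, and progress is taken as the 60 s fluorescence difference.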
Cruzain inh noDet – inhibitors of Trypanosoma cruzi cruzain without detergent | P25779 | Potency, µM, usual class: inhibitors | hit rate 2.3% among 200,000 | purified cruzain, Z-FR-AMC fluorescence, no detergent; also: nearly all actives have a fitted effect of over 40% in size
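Purified cruzain at 1.5 nM, pre-incubated 15 min with compound at room temperature in 100 mM sodium acetate pH 5.5, 5 mM DTT, 0.00005% Triton X-100. Reaction started with 2 uM Z-FR-AMC; AMC fluorescence increase over 60 s gives rate.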
Of the large screens only hits and unclear results are named; the others gave an inactive call; ! = not confirmed by another sample. Calls follow the shape of the dose curve; as a rule, active = well fitted curve in the direction sought with a large enough effect; inconclusive = small, poorly fitted or top-dose-only effect, or another doubt; inactive = no such curve, though single readings can be large; an effect the other way counts as inactive or inconclusive.

CCc1cc2c(=O)[nH]c(Cc3ccccc3)nc2s1	Cruzain inh noDet inconclusive
Cc1ccc(S(=O)(=O)c2cc(OC(=O)c3ccco3)ccc2OC(=O)c2ccco2)cc1	none
COC(=O)c1ccc(NC(=O)CC2C(=O)N(c3cccc(OC)c3)C(=O)N2Cc2cccc(OC)c2)cc1 (stereo unspecified)	none
Cn1c(=O)oc2cc(S(=O)(=O)N3CCCC(C(=O)NCCc4ccccc4)C3)ccc21 (stereo unspecified)	none
CCOc1ccccc1NC(=O)C1CCN(S(=O)(=O)c2ccc3[nH]c(=O)ccc3c2)CC1	none
Fc1cccc(Cl)c1CNCCSc1nnnn1-c1ccccc1	Cruzain inh noDet 13µM
O=C(Cc1ccccc1)Nc1nnc(-c2cccs2)s1	Cruzain inh noDet 25µM
CC1CCN(C(=O)CSc2nc3c([nH]c4ccccc43)c(=O)n2-c2ccccc2)CC1	none
Cc1c(C)c2cc(Cl)c(O)c(CN(C)C)c2oc1=O	Cruzain Triton 32µM, Cruzain inh noDet inconclusive
Cc1cc(NS(=O)(=O)c2ccc(NC(=O)Cc3cccs3)cc2)no1	none
C/C(=N\NC(=O)CSCc1ccc(Cl)cc1)c1ccc(NC(=O)c2ccccc2)cc1	Cruzain inh noDet 25µM
O=C(NCc1ccc(OC(F)(F)F)cc1)C12CN(Cc3ccccc3)CC1C(c1cccc([N+](=O)[O-])c1)=NO2 (stereo unspecified)	Cruzain inh noDet 20µM
O=C(Nc1ccc(N2CCOCC2)cc1)c1ccc2nc(-c3ccco3)c(-c3ccco3)nc2c1	none
O=C(Cc1nc2ccccc2[nH]1)N/N=C/c1ccccc1	none
O=S(=O)(c1ccc(F)cc1)N1CCn2c(nc3ccccc32)C1	Cruzain Triton 18µM, Cruzain inh noDet 5µM
CC(=O)c1ccc(NC(=O)C2CCN(S(=O)(=O)c3ccc4[nH]c5c(c4c3)CCCCC5)CC2)cc1	none
CCN(CC)C(=S)SSC(=S)N(CC)CC	Cruzain Triton 15.8µM!, Cruzain inh noDet 7.94µM!
Cc1nn(-c2ccccc2)c(C)c1/C=N/NC(=O)CSc1nnc(SCc2cccc3ccccc23)s1	Cruzain inh noDet 3.98µM
Cc1cc(NC(=O)c2cc(-c3cccc(Cl)c3)on2)no1	Cruzain inh noDet 20µM
O=C(Nc1ccc2nc(-c3ccc4nc[nH]c4c3)[nH]c2c1)c1cccs1	Cruzain Triton 12.6µM, Cruzain inh noDet inconclusive
COC(=O)c1sc2cccc(F)c2c1S(=O)(=O)N1CCN(c2ccc(C)cc2C)CC1	Cruzain inh noDet inconclusive
COc1ccc(C2c3c(ccc4ccccc34)Oc3ncn4nc(-c5ccco5)nc4c32)cc1 (stereo unspecified)	Cruzain inh noDet inconclusive
O=[N+]([O-])c1cc(S(=O)(=O)N2CCCC2)ccc1NN=C1CCCCC1	none
COc1ccccc1-c1ccc(/C=C2/C=C(CC(C)C)OC2=O)o1	Cruzain inh noDet 32µM
Cn1c(=O)oc2cc(S(=O)(=O)NC(Cc3ccccc3)C(=O)NCc3ccccc3Cl)ccc21 (stereo unspecified)	Cruzain inh noDet inconclusive
CCc1nnc(NC(=O)c2ccc(N3C(=O)CCC3=O)cc2)s1	none
Cc1cc[c]([Sb]2[O]C([C@H](O)[C@H](O)C(=O)O)[C@@H](CO)[O]2)cc1 (stereo partly specified)	none
Cc1ccc(Cl)cc1N1CCN(C(=O)c2cccn2-c2nnc(N3CCCC3)s2)CC1	none
CC(C)CC(c1nnnn1Cc1cccs1)N1CCN(c2nc3ccccc3s2)CC1 (stereo unspecified)	Cruzain inh noDet 31.6µM
O=C1OC2(c3cc(Br)c(O)c(Br)c3Oc3c2cc(Br)c(O)c3Br)c2c(Cl)c(Cl)c(Cl)c(Cl)c21	Cruzain Triton 16µM, Cruzain inh noDet inconclusive
O=C(Nc1ccc(Cl)c(S(=O)(=O)Nc2ccccc2Cl)c1)c1cccs1	none
COc1ccc(C(Cl)=C(c2ccc(OC)cc2)c2ccc(OC)cc2)cc1	Cruzain inh noDet 20µM
Cc1ccc(N2C(=O)CS(=O)(=O)C23C(=O)N(Cc2ccccc2F)c2ccccc23)cc1Cl (stereo unspecified)	Cruzain inh noDet 1.3µM
COc1cc(OC)c(N(C)S(=O)(=O)c2cccc(C(=O)OCC(=O)c3c[nH]c4ccccc34)c2)cc1Cl	Cruzain inh noDet 10µM
N#Cc1c[nH]n2c(NC3CCCC3)c(-c3ccc(Cl)cc3)nc12	Cruzain inh noDet inconclusive
COc1ccccc1NC(=O)Cn1nnc(C(=O)NCc2cccs2)c1N	none
O=C(c1ccc2c(c1)N(Cc1ccc(Cl)cc1)C(=O)c1ccccc1S2=O)N1CCC(Cc2ccccc2)CC1 (stereo unspecified)	Cruzain inh noDet inconclusive
CCOc1ccccc1NC(=O)c1cc2cc(C)ccc2n1C	none
COc1cc(C(=O)N2CCc3c([nH]c4ccccc34)C2c2ccccc2)cc(OC)c1OC (stereo unspecified)	Cruzain inh noDet inconclusive
COc1ccc(-c2cnnc(N/N=C/C(C)=C/c3ccccc3)n2)cc1	Cruzain inh noDet 10µM
O=[N+]([O-])c1cccc(C2Nc3cccc4cccc(c34)N2)c1	Cruzain inh noDet inconclusive
Cc1ccc(-n2c(SCC(=O)N/N=C/c3c(C)nn(-c4ccccc4)c3C)nc3ccccc3c2=O)cc1	none
O=C(NC(=S)Nc1ccc(NC(=O)c2cccs2)cc1)c1cc2ccccc2o1	Cruzain inh noDet inconclusive
CC(C)(C)C(=O)Cn1c(=O)n(CCCCCC(=O)NCc2ccccc2Cl)c(=O)c2sccc21	none
